In the supplement of paper PMC4022240:
± gives the standard deviation.

How the values were obtained:
Test in all cases: peptide microarray binding signal (635 nm), min-max normalized on array (fraction of array maximum); higher = stronger binding
[1] = target: T1, HaloTag-ATRX ADD domain (163-292)
T1 chain: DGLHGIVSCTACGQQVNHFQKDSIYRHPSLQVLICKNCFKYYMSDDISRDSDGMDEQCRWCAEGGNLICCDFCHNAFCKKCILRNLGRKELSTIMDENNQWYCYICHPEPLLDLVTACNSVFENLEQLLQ
Outline: (§1)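 An Axon GenePix 4000B scanned the arrays at 635 nm for signal and at 532 nm to catch misprints. Those arrays held histone 13-mer peptide–cellulose conjugates printed in triplicate on nitrocellulose with a Cy3 tracer, blocked overnight at 4°C and probed for 1 h at 4°C with biotin-labelled HaloTag reader fusions (10 nM to 1 μM) plus streptavidin-Alexa Fluor 647 or with rabbit histone antibodies (1:10,000 to 1:2,000) plus anti-rabbit Alexa 647. Each binding signal is a triplicate-spot mean intensity, scaled min-max within its library.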

[2] = target: HaloTag-ING2 PHD (mouse Ing2 200-280)
Outline: as §1

[3] = target: anti-H3K4me3 antibody ab8580
Outline: as §1

[4] = target: anti-H3K9me3 antibody ab8898
Outline: as §1

[5] = peptide region: H3 112-124, peptide modifications: H3K115ac H3R116me2s, binder concentration: 1:2,000 dilution
[6] = peptide region: H3 112-124, peptide modifications: H3K115ac H3R116me2s, binder concentration: 1:10,000 dilution
[7] = peptide region: H3 112-124, peptide modifications: H3K115me1, binder concentration: 1:2,000 dilution
[8] = peptide region: H3 112-124, peptide modifications: H3K115me1, binder concentration: 1:10,000 dilution
[9] = peptide region: H3 73-85, peptide modifications: H3K79me3, binder concentration: 1:2,000 dilution
[10] = peptide region: H3 73-85, peptide modifications: H3K79me3, binder concentration: 1:10,000 dilution
[11] = peptide region: H3 112-124, peptide modifications: H3K115me1 H3K122me1, binder concentration: 1:2,000 dilution
[12] = peptide region: H3 112-124, peptide modifications: H3K115me1 H3K122me1, binder concentration: 1:10,000 dilution
[13] = peptide region: H3 112-124, peptide modifications: H3K115ac H3R116cit, binder concentration: 1:2,000 dilution
[14] = peptide region: H3 112-124, peptide modifications: H3K115ac H3R116cit, binder concentration: 1:10,000 dilution

B1: H3 112-124 I H A Kac Rme2s V T I M P K D I (peptide)
chain: IHAKRVTIMPKDI
peptide microarray binding signal ([1]; peptide region: H3 112-124, peptide modifications: H3K115ac H3R116me2s, binder concentration: 50 nM): 0.005956 ± 4.1e-05
peptide microarray binding signal ([1]; peptide region: H3 112-124, peptide modifications: H3K115ac H3R116me2s, binder concentration: 500 nM): 0.0125 ± 0.0017
peptide microarray binding signal ([2]; peptide region: H3 112-124, peptide modifications: H3K115ac H3R116me2s, binder concentration: 10 nM): 0.0167 ± 0.0042
peptide microarray binding signal ([2]; peptide region: H3 112-124, peptide modifications: H3K115ac H3R116me2s, binder concentration: 100 nM): 0.0203 ± 0.0028
peptide microarray binding signal [3, 5]: 0.00436 ± 0.00063
peptide microarray binding signal [3, 6]: 0.00576 ± 0.00047
peptide microarray binding signal [4, 5]: 0.00375 ± 0.00054
peptide microarray binding signal [4, 6]: 0.00398 ± 0.00024

B2: H3 112-124 I H A Kme R V T I M P K D I (peptide)
chain: IHAKRVTIMPKDI
peptide microarray binding signal ([1]; peptide region: H3 112-124, peptide modifications: H3K115me1, binder concentration: 50 nM): 0.00774 ± 0.00015
peptide microarray binding signal ([1]; peptide region: H3 112-124, peptide modifications: H3K115me1, binder concentration: 500 nM): 0.0198 ± 0.0023
peptide microarray binding signal ([2]; peptide region: H3 112-124, peptide modifications: H3K115me1, binder concentration: 10 nM): 0.00668 ± 0.00016
peptide microarray binding signal ([2]; peptide region: H3 112-124, peptide modifications: H3K115me1, binder concentration: 100 nM): 0.0314 ± 0.0099
peptide microarray binding signal [3, 7]: 0.00168 ± 0.00023
peptide microarray binding signal [3, 8]: 0.001997 ± 1.8e-05
peptide microarray binding signal [4, 7]: 0.0034 ± 0.00038
peptide microarray binding signal [4, 8]: 0.00236 ± 0.00015

B3: H3 73-85 E I A Q D F Kme3 T D L R F Q (peptide)
chain: EIAQDFKTDLRFQ
peptide microarray binding signal ([1]; peptide region: H3 73-85, peptide modifications: H3K79me3, binder concentration: 50 nM): 0.0032 ± 3.5e-05
peptide microarray binding signal ([1]; peptide region: H3 73-85, peptide modifications: H3K79me3, binder concentration: 500 nM): 0.0059 ± 0.0008
peptide microarray binding signal ([2]; peptide region: H3 73-85, peptide modifications: H3K79me3, binder concentration: 10 nM): 0.00483 ± 8.8e-05
peptide microarray binding signal ([2]; peptide region: H3 73-85, peptide modifications: H3K79me3, binder concentration: 100 nM): 0.00723 ± 0.00027
peptide microarray binding signal [3, 9]: 0.00851 ± 0.00073
peptide microarray binding signal [3, 10]: 0.0112 ± 0.0053
peptide microarray binding signal [4, 9]: 0.227 ± 0.017
peptide microarray binding signal [4, 10]: 0.201 ± 0.042

B4: H3 112-124 I H A Kme R V T I M P Kme D I (peptide)
chain: IHAKRVTIMPKDI
peptide microarray binding signal ([1]; peptide region: H3 112-124, peptide modifications: H3K115me1 H3K122me1, binder concentration: 50 nM): 0.00511 ± 9.8e-05
peptide microarray binding signal ([1]; peptide region: H3 112-124, peptide modifications: H3K115me1 H3K122me1, binder concentration: 500 nM): 0.0109 ± 9.7e-05
peptide microarray binding signal ([2]; peptide region: H3 112-124, peptide modifications: H3K115me1 H3K122me1, binder concentration: 10 nM): 0.0179 ± 0.0021
peptide microarray binding signal ([2]; peptide region: H3 112-124, peptide modifications: H3K115me1 H3K122me1, binder concentration: 100 nM): 0.0298 ± 0.0035
peptide microarray binding signal [3, 11]: 0.00187 ± 0.00022
peptide microarray binding signal [3, 12]: 0.00234 ± 0.00015
peptide microarray binding signal [4, 11]: 0.00121 ± 5.5e-05
peptide microarray binding signal [4, 12]: 0.00115

B5: H3 112-124 I H A Kac Rcit V T I M P K D I (peptide)
chain: IHAKRVTIMPKDI
peptide microarray binding signal ([1]; peptide region: H3 112-124, peptide modifications: H3K115ac H3R116cit, binder concentration: 50 nM): 0.00668 ± 0.00021
peptide microarray binding signal ([1]; peptide region: H3 112-124, peptide modifications: H3K115ac H3R116cit, binder concentration: 500 nM): 0.0105 ± 0.00017
peptide microarray binding signal ([2]; peptide region: H3 112-124, peptide modifications: H3K115ac H3R116cit, binder concentration: 10 nM): 0.0109 ± 0.00031
peptide microarray binding signal ([2]; peptide region: H3 112-124, peptide modifications: H3K115ac H3R116cit, binder concentration: 100 nM): 0.016 ± 0.00067
peptide microarray binding signal [3, 13]: 0.00179 ± 5.5e-05
peptide microarray binding signal [3, 14]: 0.00211 ± 3.4e-05
peptide microarray binding signal [4, 13]: 0.00154 ± 1.8e-05
peptide microarray binding signal [4, 14]: 0.00127 ± 1.3e-05
